Nine molecules from PubChem BioAssay (Tox21) can be followed below.

A short description of experiment [1]: qHTS assay to identify small molecule antagonists of the estrogen receptor beta (ER-beta) signaling pathway - cell viability counter screen (AID 1259382).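 Further: HEK293T cells carrying ER-beta-UAS-bla reporter stimulated with estradiol; series mostly up to about 92 µM; nearly all actives have a fitted effect of over 55% in size.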 The essentials: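 In this multiplexed counter screen, cells were seeded at 2,000 per well in medium with 2% charcoal-stripped FBS and incubated 6 hr before compound and 1nM final E2 were added. Sixteen hours later, ATP-based luminescence reported viability.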
A general note: qHTS replaces the single test concentration by a dilution series.

Experiment [2] can be described thus: qHTS assay to identify small molecule agonists or antagonists of the thyroid stimulating hormone receptor (TSHR) signaling pathway - wild type cell line counter screen (AID 1259384; calls by dose curve). The essentials:
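Counter screen in untransfected Hek293: compounds (15-point titration, triplicate) plus phosphodiesterase inhibitor Ro20-1724 added after 18 h plating; 30 min RT. Intracellular cAMP via competitive d2/cryptate immunoassay, 1 h incubation.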

For experiment [3], the target named is Thyrotropin receptor (Homo sapiens) (UniProt P16473). Nature of the experiment: qHTS assay to identify small molecule antagonists of the thyroid stimulating hormone receptor (TSHR) signaling pathway (AID 1259385; calls by dose curve; further: nearly all actives have a fitted effect of over 20% in size). In a few lines:
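Antagonist mode: compound-treated TSHR-expressing HEK293 cells were stimulated with 1.5 ng/mL TSH (final) in presence of Ro20-1724 for 30 min at RT. HTRF cAMP detection after 1 h; each compound tested at 15 concentrations, triplicate.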

Experiment [4] can be described thus: qHTS assay to identify small molecule agonists of the estrogen receptor alpha (ER-alpha) signaling pathway in the presence of an antagonist - cell viability counter screen (AID 1259386).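 Further: series mostly up to about 92 µM; cells exposed to compounds for 22 h at 37 °C before the viability read; nearly all actives have a fitted effect of over 30% in size.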 The essentials: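 Viability counter screen using VM7Luc4E2 (full-length ER-alpha, four ERE-luciferase). The cells were treated with compounds alongside ICI-182,780 10.0nM for 22hr, and live-cell protease fluorescence was quantified with CellTiter-Fluor.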

Experiment [5] has as its target Progesterone receptor (Homo sapiens) (UniProt P06401). Nature of the experiment: qHTS assay to identify small molecule agonists of the progesterone receptor (PR) signaling pathway (AID 1346784; calls by dose curve; further: nearly all actives have a fitted effect of over 30% in size; further: potency means the concentration at half of the fitted maximal effect). In a few lines: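 Using charcoal-stripped serum (2%) to limit endogenous steroids, PR-UAS-bla HEK 293T cells received compounds for 16 hr at 37C after 6 hr plating; beta-lactamase FRET fluorescence was recorded following 2 hr substrate loading at room temperature.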

Experiment [6] is described as follows: qHTS assay to identify small molecule agonists of the progesterone receptor (PR) signaling pathway - cell viability counter screen (AID 1346799; calls by dose curve; further: nearly all actives have a fitted effect of over 45% in size). The essentials:
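Cytotoxicity in PR-bla HEK293T cells: 16 h compound, 37C; CellTiter-Glo added post-FRET read; luminescence after 30 min RT.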

Experiment [7] in a line: qHTS assay to identify small molecule antagonists of the TGF-beta/Smad signaling pathway - cell viability counter screen (AID 1346824). Further: nearly all actives have a fitted effect of over 50% in size. The essentials: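 Cytotoxicity counter-screen run in the same wells as the beta-lactamase Smad reporter read: CellTiter-Glo luminescence after 30 min at room temperature. HEK 293T SBE-bla cells had 5 hr compound exposure at 37 C with TGF-beta1 (0.25 ng/mL stock).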

Experiment [8] in a line: qHTS assay to identify small molecule agonists of the TGF-beta/Smad signaling pathway (AID 1346859; active means well fitted activation curve with a large enough effect in the signal ratio in the repeat runs, not every such curve was filed as active; the % refers to the signal ratio; further: series mostly up to about 77 µM). The essentials:
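Stable Smad binding element-beta-lactamase HEK 293T cells; 5 hr compound exposure at 37 C under 5% CO2; 2 hr room-temperature substrate step; fluorescence excited at 405 nm, collected at 460 nm and 530 nm.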

Experiment [9] is described as follows: Human pregnane X receptor (PXR) small molecule agonists, qHTS cell viability counter screen (AID 1346977). Further: nearly all actives have a fitted effect of over 50% in size. In a few lines:
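Readout is CellTiter-Fluor fluorescence from PXR-Luc HepG2 cells. Plated cells rested 5hr, then were treated with compounds for 24hr at 37C and 5% CO2, with reagent present during the last hour.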

The nature of experiment [10]: Caspase-3/7 induction in HepG2 cells by small molecules, qHTS assay (AID 1346978). Further: nearly all actives have a fitted effect of over 15% in size. In a few lines: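 Caspase-3/7 induction was measured by Caspase-Glo 3/7 luminescence (30 min, room temperature) after a 17 hr compound exposure of wild-type HepG2 cells seeded at 2,000 per well and pre-incubated 5 hr.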
The nature of experiment [11]: Caspase-3/7 induction in CHO-K1 cells by small molecules, qHTS cell viability counter screen (AID 1346979). Further: nearly all actives have a fitted effect of over 35% in size. In a few lines:
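To flag cytotoxic compounds, treated CHO-K1 wild-type cells were given CellTiter-Fluor at 16hr and read fluorescently after 1hr at 37C; the caspase-3/7 luminescence was measured in these same wells.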

Experiment [12] is described as follows: Caspase-3/7 induction in CHO-K1 cells by small molecules, qHTS assay (AID 1346980). Further: nearly all actives have a fitted effect of over 15% in size. In a few lines: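 Luminescent Caspase-Glo 3/7 read (30min, room temperature) quantified apoptosis induction. Cells were wild-type CHO-K1, treated with compound for 17hr at 37 C and 5% CO2.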
Experiment [13] is described as follows: Caspase-3/7 induction in HepG2 cells by small molecules, qHTS cell viability counter screen (AID 1346981). Further: series mostly up to about 92 µM; nearly all actives have a fitted effect of over 30% in size. The essentials: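 Viability determined by CellTiter-Fluor fluorescence in HepG2 wells also used for the luminescent Caspase-Glo 3/7 read. Compounds were present for 16 hr at 37 C, 5% CO2 before reagent addition.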
Experiment [14] addresses Nuclear receptor subfamily 1 group I member 2 (Homo sapiens) (UniProt O75469). As to the kind of experiment: Human pregnane X receptor (PXR) small molecule agonists, qHTS assay (AID 1346982). Further: nearly all actives have a fitted effect of over 35% in size. In a few lines: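 Compound-induced hPXR transactivation of a CYP3A4 luciferase reporter was scored in HepG2 PXR-Luc cells over 24 hr at 37 C, 5% CO2, by luminescence.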
Experiment [15] is described as follows: qHTS assay to identify small molecule antagonists of the progesterone receptor (PR) signaling pathway - cell viability counter screen (AID 1346798). Further: series mostly up to about 92 µM; nearly all actives have a fitted effect of over 50% in size. The essentials:
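ATP content as viability readout: CellTiter-Glo luminescence, 30 min room temperature, in PR-UAS-bla HEK293T cells after 16 hr compound/R5020 treatment at 37C and 5% CO2.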

A short description of experiment [16]: qHTS assay to identify small molecule agonists of the TGF-beta/Smad signaling pathway - cell viability counter screen (AID 1346829). Further: top concentration of the series differs between compounds; nearly all actives have a fitted effect of over 45% in size. The essentials: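 Compound-treated SBE-bla HEK 293T cells (5 hr, 37 C) were assessed for viability with CellTiter-Glo in parallel with the reporter read.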
Experiment [17] addresses Progesterone receptor (Homo sapiens) (UniProt P06401). As to the kind of experiment: qHTS assay to identify small molecule antagonists of the progesterone receptor (PR) signaling pathway (AID 1346795; active means well fitted inhibition curve with a large enough effect in the signal ratio in the repeat runs, not every such curve was filed as active; the % refers to the signal ratio). The essentials: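 Inhibition of R5020-induced (1 nM final) beta-lactamase reporter signal in PR-UAS-bla HEK293T cells was scored by FRET fluorescence after overnight (16 hr) compound treatment.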

The target in experiment [18] is Thyrotropin-releasing hormone receptor (Homo sapiens) (UniProt P34981). Nature of the experiment: qHTS assay to identify small molecule antagonists of the thyrotropin-releasing hormone receptor (TRHR) signaling pathway (AID 1346877; active means well fitted inhibition curve with a large enough effect in the repeat runs, not every such curve was filed as active; further: series mostly up to about 51 µM). The essentials:
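Following an 18 h incubation at 37 °C and a 2 h calcium dye load, TRHR-HEK293 cells were exposed to compound (5 min, room temperature) and challenged with TRH, 1 nM final.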

Experiment [19] has the same target. As to the kind of experiment: qHTS assay to identify small molecule agonists of the thyrotropin-releasing hormone receptor (TRHR) signaling pathway (AID 1346891; calls by dose curve;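 further: HEK293 cells expressing TRHR with calcium dye readout; series mostly up to about 58 µM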). The essentials: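 In 1536-format, 1500 TRHR-Hek293 cells per well grew 18 h, took up calcium dye for 2 h at 37 °C, received compound, and were read kinetically; 15-point titrations, triplicates.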

The structures appear in SMILES notation. Values without a mark were called inactive. Results filed as inconclusive are left out. Calls of active or inactive are those of the source. Unless noted, the call rests on the fitted dose curve; in most records, active means well fitted curve in the direction sought with a large enough effect in the repeat runs; inconclusive means weak or mixed curves; inactive means no such curve, though single readings can be large; an effect the other way counts as inactive or inconclusive.

Sequence of Progesterone receptor (Homo sapiens) (P06401 whole entry, looked up): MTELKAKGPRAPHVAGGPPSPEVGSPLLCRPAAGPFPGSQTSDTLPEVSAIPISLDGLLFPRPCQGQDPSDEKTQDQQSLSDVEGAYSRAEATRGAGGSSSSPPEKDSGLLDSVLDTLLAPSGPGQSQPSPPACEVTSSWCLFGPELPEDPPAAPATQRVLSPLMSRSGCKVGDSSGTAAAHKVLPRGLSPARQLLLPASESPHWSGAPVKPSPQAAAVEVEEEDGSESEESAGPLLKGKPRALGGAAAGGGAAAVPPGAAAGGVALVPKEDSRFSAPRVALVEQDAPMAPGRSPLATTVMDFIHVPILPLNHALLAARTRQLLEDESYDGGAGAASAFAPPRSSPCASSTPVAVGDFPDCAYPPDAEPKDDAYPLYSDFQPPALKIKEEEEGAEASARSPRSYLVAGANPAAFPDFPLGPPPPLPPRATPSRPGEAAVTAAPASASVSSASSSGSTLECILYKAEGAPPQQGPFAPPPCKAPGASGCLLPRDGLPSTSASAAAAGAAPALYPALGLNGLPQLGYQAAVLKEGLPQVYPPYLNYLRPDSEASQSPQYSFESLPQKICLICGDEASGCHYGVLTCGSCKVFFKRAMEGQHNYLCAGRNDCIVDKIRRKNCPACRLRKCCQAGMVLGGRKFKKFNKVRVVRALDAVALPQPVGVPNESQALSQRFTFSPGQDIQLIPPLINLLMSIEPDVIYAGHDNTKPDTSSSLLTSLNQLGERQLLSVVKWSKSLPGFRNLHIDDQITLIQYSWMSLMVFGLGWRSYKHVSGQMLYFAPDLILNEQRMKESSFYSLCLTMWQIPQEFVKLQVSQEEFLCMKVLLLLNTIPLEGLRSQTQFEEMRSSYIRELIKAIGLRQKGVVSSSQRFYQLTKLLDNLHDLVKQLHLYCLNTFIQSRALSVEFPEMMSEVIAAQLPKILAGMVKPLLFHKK
Sequence of Nuclear receptor subfamily 1 group I member 2 (Homo sapiens) (O75469 whole entry, looked up): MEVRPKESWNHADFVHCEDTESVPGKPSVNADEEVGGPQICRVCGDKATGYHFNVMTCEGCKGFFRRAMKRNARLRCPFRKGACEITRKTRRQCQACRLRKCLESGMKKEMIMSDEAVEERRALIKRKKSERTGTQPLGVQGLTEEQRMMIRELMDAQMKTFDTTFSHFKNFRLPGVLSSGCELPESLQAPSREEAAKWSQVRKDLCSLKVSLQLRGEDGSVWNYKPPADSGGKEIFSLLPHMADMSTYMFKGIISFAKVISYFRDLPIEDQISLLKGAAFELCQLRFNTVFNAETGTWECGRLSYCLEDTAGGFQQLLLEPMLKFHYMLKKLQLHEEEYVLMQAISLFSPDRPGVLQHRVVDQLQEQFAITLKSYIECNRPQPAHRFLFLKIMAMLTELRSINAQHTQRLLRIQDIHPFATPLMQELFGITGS
Sequence of Thyrotropin receptor (Homo sapiens) (P16473 whole entry, looked up): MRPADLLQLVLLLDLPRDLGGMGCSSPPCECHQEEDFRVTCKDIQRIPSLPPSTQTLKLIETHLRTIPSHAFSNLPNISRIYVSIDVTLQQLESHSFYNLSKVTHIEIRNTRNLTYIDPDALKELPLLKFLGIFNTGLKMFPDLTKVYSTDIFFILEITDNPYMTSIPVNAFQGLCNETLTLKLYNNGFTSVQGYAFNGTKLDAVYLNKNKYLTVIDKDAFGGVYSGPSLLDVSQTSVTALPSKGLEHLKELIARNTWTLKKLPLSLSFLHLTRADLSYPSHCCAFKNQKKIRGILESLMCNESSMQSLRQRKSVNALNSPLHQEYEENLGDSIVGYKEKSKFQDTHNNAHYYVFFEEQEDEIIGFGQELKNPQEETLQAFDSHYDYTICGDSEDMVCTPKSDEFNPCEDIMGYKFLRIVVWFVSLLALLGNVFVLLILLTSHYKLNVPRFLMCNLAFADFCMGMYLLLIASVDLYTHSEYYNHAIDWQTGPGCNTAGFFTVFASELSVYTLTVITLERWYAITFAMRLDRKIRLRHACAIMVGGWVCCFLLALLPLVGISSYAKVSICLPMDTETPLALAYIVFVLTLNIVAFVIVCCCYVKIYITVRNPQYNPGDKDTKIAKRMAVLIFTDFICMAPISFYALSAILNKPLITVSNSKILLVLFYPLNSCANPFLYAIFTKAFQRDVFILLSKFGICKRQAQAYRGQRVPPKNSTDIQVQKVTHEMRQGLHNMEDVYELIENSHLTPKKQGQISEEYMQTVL
Sequence of Thyrotropin-releasing hormone receptor (Homo sapiens) (P34981 whole entry, looked up): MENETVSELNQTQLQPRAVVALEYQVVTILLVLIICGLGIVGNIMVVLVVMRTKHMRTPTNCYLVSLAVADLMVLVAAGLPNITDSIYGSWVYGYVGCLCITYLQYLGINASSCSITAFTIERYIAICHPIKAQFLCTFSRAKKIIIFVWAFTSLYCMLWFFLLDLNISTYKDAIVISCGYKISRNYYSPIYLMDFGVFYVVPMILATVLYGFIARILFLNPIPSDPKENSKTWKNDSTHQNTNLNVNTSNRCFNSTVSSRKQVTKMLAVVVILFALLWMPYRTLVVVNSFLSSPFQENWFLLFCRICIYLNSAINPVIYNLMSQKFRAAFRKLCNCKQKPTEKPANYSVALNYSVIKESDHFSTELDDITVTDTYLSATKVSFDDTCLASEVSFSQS

As for `CCOC(=O)C(C)(C)C`, the result in experiment [1], in experiment [2], in experiment [3], in [7], in [8] and in experiment [10] was inactive. For the same molecule, the call in experiment [12] was inactive. Further, the Potency result in experiment [4], in [6], in experiment [9], in [11], in experiment [13] and in [14] was “inactive” each time. Further, the Potency in experiment [5] was 12.3 µM (active).

For the molecule `Cc1cc(C)cc([N+](=O)[O-])c1`, the outcome in experiment [1], in [2], in experiment [3], in [7], in experiment [16] and in experiment [8] was inactive. The call in experiment [10] and in experiment [12] was inactive. The Potency entry in experiment [5], in [15], in experiment [6], in experiment [9], in experiment [11] and in experiment [13] was “inactive” each time. Also, in experiment [14], the Potency entry was “inactive”.

In the case of `CCC(=O)OCCC(C)CCC=C(C)C` (stereo not given), the molecule was classed as inactive in [1], in [2], in experiment [3], in experiment [7], in [16] and in experiment [8]. The call in [10] and in experiment [12] was inactive. Besides, the Potency entry in [5], in experiment [17], in experiment [15], in experiment [6], in experiment [9] and in experiment [11] was “inactive” throughout. Further, the Potency result in experiment [13] was “inactive”.

Take `C1=CCC(c2ccccc2)CC1` (stereo not given): the call in [1], in experiment [2], in experiment [7], in [8], in experiment [18] and in experiment [19] was inactive. Moreover, the molecule was classed as inactive in experiment [10] and in experiment [12]. Further, the Potency entry in experiment [4], in experiment [5], in experiment [17], in experiment [15], in experiment [6] and in [9] was “inactive” each time. The Potency result in [11], in [13] and in experiment [14] was “inactive” in each case.

Turning to `O=S(=O)(O)c1cc(O)ccc1O`, the molecule was classed as inactive in experiment [1], in experiment [2], in experiment [3], in [7], in [16] and in experiment [8]. For the same molecule, the molecule was classed as inactive in experiment [18], in experiment [19], in experiment [10] and in experiment [12]. The Potency result in [5], in [17], in experiment [15], in experiment [6], in experiment [9] and in experiment [11] was “inactive” in each case. For the same molecule, in [13], the Potency result is “inactive”.

Take `CCN(CCC#N)c1ccccc1`: the result in experiment [1], in [2], in experiment [3], in [7], in experiment [16] and in [8] was inactive. For the same molecule, in experiment [12], the result was inactive. Further, the Potency entry in [5], in experiment [6], in experiment [9], in experiment [11] and in experiment [13] was “inactive” throughout.

Take `CCC(C)(CCC(C)C)C(=O)[O-].CCC(C)(CCC(C)C)C(=O)[O-].[Zn+2]` (stereo not given): the call in experiment [1], in experiment [16], in experiment [8], in experiment [10] and in experiment [12] was inactive. Further, the Potency result in experiment [4], in experiment [5], in experiment [17], in [15], in experiment [6] and in experiment [9] was “inactive” throughout. The Potency result in [11] and in experiment [13] was “inactive” in each case.

On to `CCOc1ccc(NC(=O)OC(C)C)cc1OCC`, for which the molecule was classed as inactive in experiment [1], in [7], in experiment [16], in experiment [8], in experiment [18] and in experiment [19]. Besides, the call in experiment [10] and in [12] was inactive. The Potency result in experiment [4], in experiment [5], in experiment [17], in experiment [9], in experiment [11] and in experiment [13] was “inactive” in each case.

As to `CCOC(=O)CC(CC(=O)OCC)(OC(C)=O)C(=O)OCC`, the outcome in experiment [1], in experiment [7], in experiment [16], in experiment [8], in [18] and in [19] was inactive. Further, the molecule was called inactive in [10]. Besides, the Potency entry in experiment [5], in experiment [17], in experiment [15], in experiment [6], in experiment [11] and in [13] was “inactive” each time.
